What all share (assay): NCI-60 one-dose screen, 48 h (100 = growth as untreated, 0 = no growth, -100 = all killed)
Details in all cases: 10 µM unless noted

The subject of assay [1] is NCI-H23 lung.
Assay [2] has as its system NCI-H226 lung.
Assay [3] concerns NCI-H322M lung.
Assay [4] relates to HOP-62 NSCLC.
Assay [5] concerns NCI-H460 lung.
The test system of assay [6] is HOP-92 NSCLC.
For assay [7], the system named is NCI-H522 lung.
Assay [8] has as its system A549/ATCC NSCLC.
The subject of assay [9] is 786-0 renal.
Assay [10] concerns COLO 205 colon.

The panel holds about 83,000 compounds, 20% with a hit somewhere; the sample as a whole holds those more often.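 A percent growth of 40 corresponds to 60% growth inhibition; 0 means no net growth; -100 means all cells died. Active threshold: below 10.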 Unmarked numbers belong to inactive results. Active and inactive are the calls of the source.

On to `CCc1ccc(OCc2ccccc2C(=O)Nc2ccc3nc(C)cc(N)c3c2)cc1`, for which the growth was -73.2% (active) in assay [1]; -45.8% (active) in assay [2]; -92.9% (active) in assay [3]; -78.6% (active) in [4]; -67.6% (active) in assay [5]; -87.2% (active) in assay [6]. For the same compound, the growth in assay [7] was -84.5% (active); in assay [8] it was -73.6% (active); in assay [9] it was -88.9% (active); in assay [10], -79% (active).

As to `Cc1cc(O)cc(O)c1N=NC1=NCCS1`, the growth is 98% in assay [1]; 117% in [2]; 97.8% in assay [3]; 95.7% in assay [4]; 115% in assay [5]; 109% in assay [6]. Further, the growth in assay [7] is 90.3%; in assay [8] it was 101%; in assay [9] it was 96.6%; in [10] it was 100%.

Regarding `COc1cc(NC(=O)COc2cc(C)nc3ccc(OC)cc23)cc(OC)c1`, the growth in assay [1] was 86.9%; in assay [2], 87.1%; in [3], 94%; in [4], 91.3%; in [5], 95%; in assay [6], 94.1%. Moreover, the growth in assay [7] was 75%; in [8] it was 87%; in assay [9] it was 97.1%; in assay [10], 69.4%.

`COc1ccc(Sc2[nH]c(C(C)=O)c3ccccc23)cc1`: the growth was 82.6% in [1]; 69.8% in assay [2]; 76.7% in assay [3]; 83.7% in [4]; 20.4% in assay [5]; 65.8% in assay [6]. The growth in [7] was -7.2% (active); in assay [8], 23%; in assay [9], 92.2%; in [10], -31.2% (active).

For `COc1ccc2c(c1)/C(=C1\S/C(=N/c3nnc(C)s3)NC1=O)C(=O)N2Cc1ccc(Cl)cc1`, the growth in [1] was 34.5%; in [2], 56.5%; in [3] it was 49.9%; in assay [4] it was 66.8%; in assay [5], 8.75% (active); in assay [6] it was 26%. Also, the growth in assay [7] was 45.8%; in [8] it was 36.2%; in assay [9] it was 49.2%; in [10] it was 79.9%.

Turning to `CCOC(=O)c1c(-c2ccc(O)cc2)c(C#N)c2c(C#N)c(N)nn2c1N`, the growth is 72.6% in assay [1]; 69.3% in assay [2]; 95.1% in [3]; 66.6% in [4]; 74.3% in assay [5]; 41.7% in assay [6]. Further, the growth in assay [7] was 39.2%; in [8] it was 80.7%; in [9], 93%; in assay [10] it was 74.6%.

For the compound `C=CCn1c(SCC(=O)Nc2ccc(C(=O)/C=C/c3cc(OC)c(OC)c(OC)c3)cc2)nnc1-c1ccccc1`, the growth in [1] is 93%; in assay [2], 88.5%; in assay [3], 104%; in assay [4] it was 117%; in [5] it was 89.8%; in assay [6], 150%. Further, the growth in assay [7] is 82.8%; in assay [8], 85.1%; in assay [9] it was 93.1%; in [10], 101%.

Turning to `Cc1nccc2c3ccc(OCc4cn(-c5ccc(Cl)cc5)nn4)cc3n(CC(C)C)c12`, the growth is 14.1% in [1]; 42% in assay [2]; 66.1% in assay [3]; 35.6% in assay [4]; 17% in assay [5]; 8.37% (active) in [6]. Also, the growth in [7] is 1.04% (active); in assay [8], 30.7%; in assay [9], 2.68% (active); in assay [10] it was -22.6% (active).

`C(=C\c1cn(-c2ccccc2)nc1-c1ccccc1)/c1nnc(-c2c[nH]c3ccccc23)o1`: the growth is 51% in assay [1]; 57.3% in assay [2]; 80.3% in assay [3]; 38.9% in [4]; 14.1% in [5]; 60.2% in [6]. The growth in assay [7] is 61.5%; in assay [8], 46.7%; in [9], 40.6%; in assay [10] it was 31.8%.

On to `CC1(C)[C@@H](O)CC[C@]2(C)[C@H]3CC[C@@H]4[C@H]5[C@H](c6cn(-c7ccccc7)nn6)CC[C@]5(CO)CC[C@@]4(C)[C@]3(C)CC[C@@H]12`, for which the growth is 92.1% in [1]; 80.9% in assay [2]; 79.7% in assay [3]; 93.9% in assay [4]; 78.4% in [5]; 100% in assay [6]. In addition, the growth in [7] was 69.4%; in [8], 74.5%; in assay [9], 91.7%; in assay [10] it was 95.2%.

For the compound `O=c1cc(/C=N\Nc2nc(-c3ccc(Cl)cc3Cl)cs2)c2cc(Cl)ccc2o1`, the growth was 85.3% in [1]; 87.9% in [2]; 95.3% in [3]; 80.3% in [4]; 96.1% in assay [5]; 82.2% in assay [6]. Besides, the growth in assay [7] was 88.6%; in assay [8], 88.3%; in [9] it was 96.9%; in [10] it was 107%.

The values are drawn from PubChem BioAssay (NCI).
